High-throughput results from PubChem.
Most compounds without a hit are left out; they make up all but 3.7% or so of the library.
B2AR arrestin = agonists driving beta-arrestin recruitment to human beta2-adrenergic receptor | P07550 | beta-arrestin recruitment to beta2AR, cell-based reporter | AID 492947 | Potency, µM (highest dose often 46.1 µM), for inactives: top-dose activation, most hits filed as activators | actives 0.02% (n = 330,000);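 note: potency is the fitted concentration of half-maximal effect; 0% = DMSO controls and full agonism = EC100 isoproterenol or metaproterenol; nearly all actives have a fitted effect of over 65% in size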
Target sequence (P07550 whole entry, looked up): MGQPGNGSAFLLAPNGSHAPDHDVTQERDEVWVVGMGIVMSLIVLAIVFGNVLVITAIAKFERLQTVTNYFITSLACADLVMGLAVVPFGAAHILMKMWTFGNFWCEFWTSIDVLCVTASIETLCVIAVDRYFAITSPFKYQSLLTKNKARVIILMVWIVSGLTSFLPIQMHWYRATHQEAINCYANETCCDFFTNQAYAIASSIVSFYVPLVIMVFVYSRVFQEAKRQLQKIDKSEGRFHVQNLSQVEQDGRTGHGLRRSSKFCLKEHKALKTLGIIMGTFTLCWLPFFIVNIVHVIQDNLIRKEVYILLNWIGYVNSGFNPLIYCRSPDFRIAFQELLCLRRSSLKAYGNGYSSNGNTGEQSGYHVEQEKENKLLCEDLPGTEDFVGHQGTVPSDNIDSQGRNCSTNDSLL
RGS4 inhibitor = inhibitors of human regulator of G protein signaling 4 | actives 0.039% (n = 390,000) | Potency, µM (highest dose often 114 µM), inactives show at the top dose activity change, negative = inhibition, usual class: inhibitors | P49798 | Transcreener GDP fluorescence polarization, RGS4-accelerated GTP hydrolysis; note: potency is the fitted concentration of half-maximal effect; % is set by controls: 0 for no effect and ±100 for the full control effect; nearly all actives have a fitted effect of over 75% in size
Target sequence (P49798 whole entry, looked up): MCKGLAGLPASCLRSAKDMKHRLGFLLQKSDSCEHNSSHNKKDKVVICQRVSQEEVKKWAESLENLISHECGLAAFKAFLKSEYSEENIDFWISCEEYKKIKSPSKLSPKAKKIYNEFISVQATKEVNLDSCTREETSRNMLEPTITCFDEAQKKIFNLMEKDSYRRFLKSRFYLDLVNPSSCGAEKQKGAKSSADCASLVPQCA
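MLSMR compounds (23 nl, pin-transferred) preincubated 10 min at room temperature with a 500nM (2x) first reagent, then RGS4 at 900nM (2x) plus Transcreener GDP mix added; fluorescence polarization (620/688 nm) read before and after 90 min at 30 °C.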
DRD3 agonist = D3 dopamine receptor (human) agonism. max activation, %. P35462. D3R DiscoveRx beta-arrestin cells, luminescence, 90 min. actives 0.58% (n = 410,000). AID 652048; in the data active = max activation above about 30%; note: 0% is about no effect
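Cells at 1500/well, incubated overnight, then treated with pinned compounds (dopamine as control) for 90 min at 37 degrees C. DiscoveRx reagent added for 30 - 60 minutes at room temperature; luminescence read.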
BRCA1 expr act = activators of BRCA1 expression. actives 1.1% (n = 380,000). AID 624202. MCF7-BRCA1-FFLuc reporter, luminescence, 48 h; response scale: scaled: vehicle 0%, 10 µM genistein 100%. Potency, µM (highest dose often 46.1 µM), without a hit: at the top dose activation, actives largely listed as activators; note: potency is the fitted concentration of half-maximal effect; nearly all actives have a fitted effect of over 80% in size
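MCF7-BRCA1-FFLuc cells, 2000/well in phenol-red-free MEM, attached 2 h then treated 48 h at 37 C. Luciferase luminescence read 15 min after reagent; normalized to genistein maximum activation (10microM) and DMSO, concentration-response fitted.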
DRD3 antagonist = blocks the human D3 dopamine receptor | actives 2.5% (n = 360,000) | AID 652054 | max response, negative = inhibition, % | D3R cells, DiscoveRx beta-arrestin luminescence, antagonist mode; hits give low values; in the data active = max response below about -50%; inconclusive = no clear call, values can overlap the other calls; note: % is set by controls: 0 for no effect and ±100 for the full control effect
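Cells plated overnight at 1500 cells/well, then exposed to library compounds with dopamine controls for 90 minutes at 37 degrees C. DiscoveRx reagent added for 30–60 minutes at room temperature; luminescence read, quantitative HTS format.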
PTHR1 agonist = agonists of human PTHR1 parathyroid hormone receptor; HEK293 GP2 PTHR1 cells, GloSensor cAMP luminescence, 1 h; Potency, µM (series often up to 115 µM), for the others: at the highest dose activation, most hits filed as activators; actives 0.075% (n = 410,000); AID 743266; note: potency is the fitted concentration of half-maximal effect; nearly all actives have a fitted effect of over 55% in size
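HEK-293-derived GP2 cells expressing PTHR1 and a GloSensor cAMP reporter, 3,000/well, plated overnight, given luciferin plus IBMX (each 0.5 mM as added) for 1 h at 37 °C, then compound for 1 h at 37 °C. Luminescence was read after 15 min at room temperature.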
* marks the source's active call; other numbers are inactive results; [ ] = remark or other dose. Unless noted, calls come from the whole dose curve; as a rule, active = well fitted curve in the direction sought with a large enough effect; inconclusive = small, poorly fitted or top-dose-only effect, or another doubt; inactive = no such curve, though single readings can be large; an effect the other way counts as inactive or inconclusive.

How did O=C(O)c1cc(O)c2c(c1)[C@H]([C@H]1c3cc(C(=O)O)cc(O)c3C(=O)c3c(O[C@@H]4O[C@H](CO)[C@@H](O)[C@H](O)[C@H]4O)cccc31)c1cccc(OC3O[C@H](CO)[C@@H](O)[C@H](O)[C@H]3O)c1C2=O (stereo not given in full) do in these assays?
B2AR arrestin: -0.2%; RGS4 inhibitor: -55.2%; DRD3 agonist: 0.0; BRCA1 expr act: 0.0%; DRD3 antagonist: -13.3; PTHR1 agonist: -49.4%

What do the screens show for `O=C(COC(=O)CN1C(=O)C2CCCCC2C1=O)NNC(=O)c1ccc(Cl)cc1` (stereo not given)?
B2AR arrestin: -0.3%; RGS4 inhibitor: -12.5%; DRD3 agonist: -2.7; BRCA1 expr act: -11.7%; DRD3 antagonist: -74.7*; PTHR1 agonist: -17.1%

Results for CCOc1ccc2oc(C(=O)NCC3CCCO3)c(C)c2c1 (stereo not given) ?
B2AR arrestin: -1.1%; RGS4 inhibitor: 18.1%; DRD3 agonist: 2.2; BRCA1 expr act: 8.91µM*; DRD3 antagonist: -3.2; PTHR1 agonist: -12.0%

Results for Cc1ccc(C(=O)c2c3ccccc3[n+]([O-])n2[C@@H](C)C(N)=O)cc1 ?
B2AR arrestin: 0.2%; RGS4 inhibitor: inconclusive; DRD3 agonist: -16.3; BRCA1 expr act: 3.3%; DRD3 antagonist: -64.4*; PTHR1 agonist: inactive

What do the screens show for `Clc1ccc(-c2cn3cccnc3n2)cc1`?
B2AR arrestin: -0.2%; RGS4 inhibitor: -0.2%; DRD3 agonist: -6.8; BRCA1 expr act: inconclusive; DRD3 antagonist: -0.6; PTHR1 agonist: -10.2%

Results for CCCS(=O)(=O)NC(=O)C1(C)CCCN(C(=O)c2cccc(OC(F)(F)F)c2)C1 (stereo not given) ?
DRD3 agonist: -7.3; BRCA1 expr act: 12.9%; DRD3 antagonist: inconclusive; PTHR1 agonist: -14.1%

What do the screens show for `Nc1nc(NCCc2ccccc2)c2[nH]cnc2n1`?
RGS4 inhibitor: -20.9%; BRCA1 expr act: 11.6%

Results for Cc1ccc(C)c(N=Nc2ccc(O)c3ncccc23)c1 ?
B2AR arrestin: 0.1%; RGS4 inhibitor: 4.2%; DRD3 agonist: -5.9; BRCA1 expr act: -25.8%; DRD3 antagonist: inconclusive; PTHR1 agonist: -41.5%

What do the screens show for `O=C(/C=C/[C@H]1O[C@@H](n2cnc3c(NC(=O)c4ccccc4)ncnc32)[C@H](O)[C@@H]1O)NC1CCCCC1`?
DRD3 agonist: 7.1; BRCA1 expr act: 7.3%; DRD3 antagonist: 1.5; PTHR1 agonist: -13.7%

Results for CCN(CC)CCCNC(=O)C1c2ccccc2C(=O)N(C)C1c1ccc(OC)cc1 (stereo not given) ?
B2AR arrestin: 0.3%; RGS4 inhibitor: -28.1%; DRD3 agonist: -3.6; BRCA1 expr act: 23.0%; DRD3 antagonist: -52.0*; PTHR1 agonist: 14.5%

How did O=C(CCN1CCCCCC1)Nc1ccc(F)c(F)c1 do in these assays?
B2AR arrestin: -0.1%; RGS4 inhibitor: -29.8%; DRD3 agonist: -11.7; BRCA1 expr act: 2.2%; DRD3 antagonist: -61.9*; PTHR1 agonist: inactive

What do the screens show for `COC(=O)c1scc(-c2ccc(C)cc2)c1S(=O)(=O)Nc1cc(OC)c(OC)c(OC)c1`?
RGS4 inhibitor: 7.2%; DRD3 agonist: 2.3; PTHR1 agonist: -6.3%

Results for COc1cnc(-c2ccccn2)nc1Oc1ccc(Cl)cc1 ?
B2AR arrestin: 0.2%; RGS4 inhibitor: 26.0%; DRD3 agonist: -5.0; BRCA1 expr act: 0.5%; DRD3 antagonist: -73.1*; PTHR1 agonist: inactive

How did Cc1ccc(S(=O)(=O)N2c3ccccc3CC2C)cc1 (stereo not given) do in these assays?
B2AR arrestin: 0.0%; RGS4 inhibitor: -5.4%; DRD3 agonist: -5.6; BRCA1 expr act: -30.9%; DRD3 antagonist: -28.8; PTHR1 agonist: -13.5%

How did COc1ccccc1N1CCN(C2CCN(S(=O)(=O)c3ccc4ccccc4c3)CC2)CC1 do in these assays?
B2AR arrestin: 0.4%; RGS4 inhibitor: -23.2%; DRD3 agonist: -8.4; BRCA1 expr act: -59.6%; DRD3 antagonist: -54.0*; PTHR1 agonist: -24.1%

How did Cc1ccccc1Cn1c(=O)n(Cc2ccco2)c(=O)c2sc3ccccc3c21 do in these assays?
RGS4 inhibitor: -45.7%; DRD3 agonist: 5.9; BRCA1 expr act: 1.4%; PTHR1 agonist: -19.5%

How did O=C(NC(=O)N1CCN(C(c2ccccc2)c2ccccc2)CC1)c1ccccc1 do in these assays?
B2AR arrestin: 0.1%; RGS4 inhibitor: -4.2%; DRD3 agonist: -15.1; BRCA1 expr act: -13.3%; DRD3 antagonist: -5.3; PTHR1 agonist: -17.8%

What do the screens show for `N#Cc1cccc(NC(=O)Cn2c3[n+](c4ccc(C(F)(F)F)cc42)CCCCC3)c1`?
B2AR arrestin: -0.9%; RGS4 inhibitor: -22.1%; DRD3 agonist: -52.3; BRCA1 expr act: -0.8%; DRD3 antagonist: -73.8*; PTHR1 agonist: inactive

Results for CN(C)CCCCOc1ccccc1F ?
B2AR arrestin: -0.1%; RGS4 inhibitor: -2.4%; DRD3 agonist: -15.1; BRCA1 expr act: -5.4%; DRD3 antagonist: -27.9; PTHR1 agonist: inactive

Results for CCCc1nc2ccccc2c(C(=O)OCC(=O)Nc2ccc(S(=O)(=O)N3CCOCC3)cc2)c1CC ?
B2AR arrestin: 3.0%; RGS4 inhibitor: -44.0%; DRD3 agonist: 31.6*; BRCA1 expr act: -70.8%; DRD3 antagonist: 35.5; PTHR1 agonist: -4.2%[57.5 µM]

Results for Cc1c(C(=O)N(C)Cc2ccccc2)sc2nc(-c3ccc(F)cc3)cn12 ?
RGS4 inhibitor: -23.6%; DRD3 agonist: -4.0; PTHR1 agonist: -65.8%

What do the screens show for `O=C(Nc1cc(C(F)(F)F)ccc1Cl)c1cnn(-c2ccccc2)c1-n1cccc1`?
RGS4 inhibitor: 2.4%; DRD3 agonist: 55.4*; PTHR1 agonist: -82.6%

Results for CCN[C@@H]1C[C@H](N)[C@@H](OC2OC(CN)=CCC2N)[C@H](O)[C@H]1O[C@H]1OC[C@](C)(O)[C@H](NC)[C@H]1O (stereo not given in full) ?
DRD3 agonist: 49.1*

Results for O=[N+]([O-])c1cccc(/C=N/n2cnnc2)c1 ?
B2AR arrestin: 0.4%; RGS4 inhibitor: 4.6%; DRD3 agonist: 9.9; BRCA1 expr act: 4.4%; DRD3 antagonist: 1.4; PTHR1 agonist: 5.6%

How did O=C(Nc1ccn(Cc2ccc(Cl)cc2)n1)c1ccccc1 do in these assays?
B2AR arrestin: 0.0%; RGS4 inhibitor: 29.4%; DRD3 agonist: -5.1; BRCA1 expr act: 7.94µM*; DRD3 antagonist: -12.1; PTHR1 agonist: -42.1%

Results for O=C(NCC1CCCO1)C1CC(=O)N(c2ccc(Cl)cc2)C1 (stereo not given) ?
B2AR arrestin: -0.5%; RGS4 inhibitor: -1.4%; DRD3 agonist: -0.7; BRCA1 expr act: -0.4%; DRD3 antagonist: 1.3; PTHR1 agonist: -13.6%

Results for CCCC(=O)Nc1sc(C(=O)OC)c(C)c1C(N)=O ?
B2AR arrestin: -0.2%; RGS4 inhibitor: -34.1%; DRD3 agonist: -2.4; BRCA1 expr act: 8.8%; DRD3 antagonist: -125.0*; PTHR1 agonist: inactive
